# The list is not random: actives were taken first. Their share in the collection is about 2.1%.
# U2OS ROS induce = inducers of reactive oxygen species in cancer cells; U2OS ROS induction, H2DCF-DA fluorescence; ROS induction (% of piperlongumine), % at 10 µM; actives 2% (n = 46,000); in the data active = ROS induction above about 79%, passing the limit was not always enough;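 note: 0% = DMSO vehicle median and 100% = reference compound median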
# YB-1 expr inh = YB-1 expression inhibition. U2OS, qRT-PCR YB-1 vs CDIP delta delta Cp, 16 h; hits give high values; zero = DMSO, each unit about twofold. delta delta Cp (YB-1 minus CDIP) (concentration not given with the values). actives 0.37% (n = 30,000);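 active = delta delta Cp rounded down to an integer at or above 3, about 3 SD of DMSO wells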;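 note: higher means less YB-1 transcript or more CDIP transcript relative to DMSO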
# * hit, by the source's call; ? = inconclusive; . = not tested or not shown.
SMILES,U2OS ROS induce,YB-1 expr inh
O=C(Nc1cccc(C(F)(F)F)c1)N1CCC(CN2CCc3ccccc3C2)CC1,6,.
COC(=O)C(CC#Cc1ccc2c(c1)[C@]1(C(=O)N2)[C@H](c2ccc(OCCO)cc2)N2[C@H](c3ccccc3)[C@H](c3ccccc3)OC(=O)[C@H]2[C@@H]1C(=O)N1CCc2cc(OC)c(OC)cc2C1)C(=O)OC,132*,0.08
COC(=O)CNC(c1ccccc1)c1cc(Br)ccc1N=Cc1ccccc1O (stereo unspecified),2,-0.39
COc1ccc(C#Cc2cnc3c(c2)C(=O)N([C@H](C)CO)C[C@H](C)[C@H](CN(C)C(=O)Nc2ccc4c(c2)OCO4)O3)cc1OC,118*,0.05
C=CCNC(=O)CN1N=C(c2ccccc2)CCC1=O,-11,.
CC(C)Cc1nc2ccccc2n1Cc1ccccc1,8,.
O=C1O[C@@H](c2ccccc2)[C@@H](c2ccccc2)N2[C@@H](c3ccc(O)cc3)[C@]3(C(=O)Nc4ccccc43)[C@@H](C(=O)NC[C@H](O)c3ccccc3)[C@H]12,5,-0.51
[N-]=[N+]=NCc1ccccc1C[C@@]1(C(=O)NCc2ccccc2)N=C(c2ccc(OCCCO)cc2)O[C@@H]1c1ccccc1,118*,0.81
C[C@@H]1CN([C@H](C)CO)C(=O)Cc2cc(NS(=O)(=O)c3ccc(F)cc3)ccc2O[C@@H]1CN(C)Cc1ccc(Oc2ccccc2)cc1,44,-0.12
C[C@H]1CN([C@@H](C)CO)C(=O)c2cc(NC(=O)Cc3cn(C)c4ccccc34)ccc2O[C@H]1CN(C)Cc1ccc(-c2ccccc2)cc1,18,-0.3
C[C@@H]1CN([C@@H](C)CO)C(=O)CCCn2nncc2CO[C@@H]1CN(C)C(=O)Nc1ccc(N2CCCCC2)cc1,83*,-0.14
C[C@@H]1CCCCO[C@@H](CN(C)S(=O)(=O)c2ccc(Cl)cc2)[C@@H](C)CN([C@H](C)CO)C(=O)c2cc(NC(=O)c3ccccc3)ccc2O1,133*,-0.73
COc1ccc(-n2c(CC#N)nnc2SCc2c(C)c(C)c(C)c(C)c2C)cc1,6,-0.43
O=C(Nc1cccc(F)c1)C1CCN(c2ncnc3c2sc2cccc(F)c23)CC1,111*,.
NS(=O)(=O)c1ccc(NC(=O)COc2ccc(F)cc2)cc1,-13,.
COc1ccc(CN(C)C[C@@H]2OCCCC[C@@H](C)Oc3ccc(NC(=O)Nc4ccc(F)cc4)cc3C(=O)N([C@H](C)CO)C[C@@H]2C)cc1,119*,0.35
C=CCNC(=O)[C@@H]1[C@H]2C(=O)O[C@H](c3ccccc3)[C@H](c3ccccc3)N2[C@H](c2ccccc2OCCO)[C@@]12C(=O)N(C(=O)OCCOC)c1ccc(C#Cc3ccc(OC)cc3)cc12,34,-0.34
C[C@H](CO)N1C[C@H](C)[C@H](CN(C)C(=O)Nc2cccc3ccccc23)Oc2ncc(-c3cccc(C(F)(F)F)c3)cc2C1=O,109*,0.47
COc1cccc(CN(C)C[C@H]2OCc3cnnn3CCCC(=O)N([C@@H](C)CO)C[C@H]2C)c1,125*,0.62
COc1ccc(C#Cc2ccc3c(c2)[C@]2(C(=O)N3)[C@H](c3ccccc3OCCO)N3[C@H](c4ccccc4)[C@H](c4ccccc4)OC(=O)[C@H]3[C@@H]2C(=O)N2CCN(c3ncccn3)CC2)cc1,19,-0.013
C[C@H](CO)N1C[C@H](C)[C@H](CN(C)C(=O)Nc2ccc(F)cc2)Oc2ncc(C#Cc3ccc(F)cc3)cc2C1=O,?,-0.37
C[C@@H]1CN([C@H](C)CO)C(=O)Cc2cc(NS(=O)(=O)c3ccc(Cl)cc3)ccc2O[C@@H]1CN(C)Cc1ccc(C(F)(F)F)cc1,2,-0.038
COc1cc(OC)cc(-c2nnc(SCc3cccc(C(=O)O)c3)o2)c1,23,.
C[C@@H]1CN([C@H](C)CO)C(=O)c2cccc(NC(=O)Nc3cccc4ccccc34)c2O[C@H]1CN(C)S(=O)(=O)c1ccc(F)cc1,111*,0.13
O=C(CCCn1sc2ccccc2c1=O)NCc1cccs1,5,.
SMILES,U2OS ROS induce,YB-1 expr inh
C[C@@H]1CN([C@H](C)CO)C(=O)Cc2cc(NS(=O)(=O)c3ccc(Cl)cc3)ccc2O[C@@H]1CN(C)Cc1ccc(Oc2ccccc2)cc1,86*,0.58
CCOC(=O)c1c(NC(=O)c2cc(S(=O)(=O)N3CCOCC3)ccc2OC)sc2c1CCC2,1,.
CC1=C(C(=O)Nc2ccccc2Cl)C(c2cc(Br)ccc2OCC(N)=O)NC(=S)N1 (stereo unspecified),7,.
O=c1onc(-c2cccs2)n1Cc1ccc(F)cc1Cl,0,.
C[C@@H]1CN([C@H](C)CO)C(=O)c2cc(NC(=O)Cc3cn(C)c4ccccc34)ccc2O[C@H]1CN(C)Cc1ccc(-c2ccccc2)cc1,58,0.096
COc1cc(/C=C/C(=O)CC(=O)/C=C/c2ccc(O)c(OC)c2)ccc1O,43,-0.15
C=C(CO)[C@]1(O)C[C@@]2(C)C(=CC1=O)C=C[C@@H](O)[C@@H]2C,1,0.43
Cc1ccc(S(=O)(=O)Nc2ccc3c(c2)C(=O)N([C@@H](C)CO)C[C@H](C)[C@@H](CN(C)C(=O)Nc2ccccc2)O3)cc1,109*,-0.42
CC(C)[C@H]1C=C(C(=O)NCc2ccccc2)O[C@@H](OCc2ccc(CO)cc2)C1,17,7.6*
C/C(=C/CCC(CO)C1CCC2(C)C3CCC4C(C)(C)C(OC5OC(CO)C(O)C(O)C5O)CCC45CC35CCC12C)COC1OC(COC2OC(CO)C(O)C(O)C2O)C(O)C(O)C1O (stereo unspecified),-7,5.8*
O=C1O[C@H](c2ccccc2)[C@H](c2ccccc2)N2[C@H]1[C@@H](C(=O)N1CCCCCCC1)[C@]1(C(=O)Nc3ccccc31)[C@H]2c1ccccc1OCCO,48,-0.39
CCN(CC)c1nc2c(C)cccn2c(=O)c1/C=N/O,2,.
COC(=O)C[C@H]1C(C)(C)[C@H](OC(C)=O)[C@]2(O)CC3=C4CC(=O)O[C@@H](c5ccoc5)[C@]4(C)CCC3[C@@]1(C)C2=O (stereo partly specified),3,8*
COC1OC(=O)C(CCC2(C)C(C)CCC3(C)C2CC(O)C(O)C32CO2)C1O (stereo unspecified),-6,0.52
CCc1ccc(N2C(=O)CC(Sc3ccccn3)C2=O)cc1 (stereo unspecified),15,.
CCOc1ccc(NC(=S)N2CCn3cccc3C2c2ccc(OC)cc2)cc1 (stereo unspecified),9,.
Cc1cc(/C=C(/C#N)S(C)(=O)=O)c2c(C)ccc(C(C)C)cc1-2,85*,.
COc1ccc(NC(=O)Nc2ccc3c(c2)C(=O)N([C@H](C)CO)C[C@H](C)[C@H](CN(C)S(=O)(=O)c2ccc(F)cc2)O3)cc1,56,10*
C[C@@H]1CCCCO[C@@H](CN(C)C(=O)Nc2cccc3ccccc23)[C@@H](C)CN([C@H](C)CO)C(=O)c2cc(NC(=O)c3ccccc3)ccc2O1,?,-0.28
CCNc1nc(NC(C)(C)C)nc(N(C#N)CC(=O)OC)n1,-45,.
Cc1ccc(S(=O)(=O)N(C)C[C@H]2Oc3ccc(NC(=O)Nc4ccccc4)cc3CC(=O)N([C@@H](C)CO)C[C@@H]2C)cc1,123*,-0.33
COc1ccccc1COc1ccc2c3c(c(=O)oc2c1C)CCCCC3,10,0.036
CCOC(=O)c1cnc2c(-c3ccccc3)cnn2c1C,45,.
CN(C)c1nc(C(C)(C)C)cc2c1C(=O)NC2=O,-8,0.072
COc1ccccc1-c1nn(CCC(=O)NC2CCCC2)c2nc(C)cc(C)c12,-5,.
C[C@H](CO)N1C[C@H](C)[C@@H](CN(C)C(=O)Nc2ccc(N3CCCCC3)cc2)OCc2cnnn2CCCC1=O,1,0.2
C[C@@H]1CN([C@H](C)CO)C(=O)Cc2cc(NC(=O)Cn3cnnn3)ccc2O[C@@H]1CN(C)Cc1ccc(C(F)(F)F)cc1,87*,0.14

# Source: PubChem BioAssay (Broad Institute)
